153 variants from a collection of fitness landscapes (doi:10.1126/science.1257360) can be followed below.

B1: PhoQ; a variant is named by its letters at X, in order, P23837 (parent)
chain: MKKLLRLFFPLSLRVRFLLATAAVVLVLSLAYGMVALIGYSVSFDKTTFRLLRGESNLFYTLAKWENNKLHVELPENIDKQSPTMTLIYDENGQLLWAQRDVPWLMKMIQPDWLKSNGFHEIEADVNDTSLLLSGDHSIQQQLQEVREDDDDAEMTHSVAVNVYPATSRMPKLTIVVVDTIPVELKSSYMVWSWFIYVLSANLLLVIPLLWVAAWWSLRPIEALAKEVRELEEHNRELLNPATTRELTSLVRNLNRLLKSERERYDKYRTTLTDLTHSLKTPLXXLQXXLRSLRSEKMSVSDAEPVMLEQISRISQQIGYYLHRASMRGGTLLSRELHPVAPLLDNLTSALNKVYQRKGVNISLDISPEISFVGEQNDFVEVMGNVLDNACKYCLEFVEISARQTDEHLYIVVEDDGPGIPLSKREVIFDRGQRVDTLRPGQGVGLAVAREITEQYEGKIVAGESMLGGARMEVIFGRQHSAPKDE

In all, about 140,000 sequences were measured (“enrichment ratio after two sorts for PhoP signalling”: median about 0, highest 2% from about 11 on). The entries come from a sample that favours the highest values as a whole.

Variants of B1 are the subject of this test. The test is described as follows: enrichment ratio after two sorts for PhoP signalling (ratio (wild type AVST 3.29)); higher = more functional. As to conditions: with PhoP (E. coli).
For the variant IKMW, the enrichment ratio is not above 0.25.
As for ASMI, the enrichment ratio came to 13.5.
Turning to ASEG, the enrichment ratio is not above 0.25.
Take ASVE: the enrichment ratio was 21.7.
Consider ASHE, for which the enrichment ratio was not above 0.25.
As to ASMV, the enrichment ratio is 7.76.
As to ASWG, the enrichment ratio was not above 0.25.
As for ASTG, the enrichment ratio came to 14.7.
As to ASMS, the enrichment ratio was determined as 5.31.
Regarding ASIG, the enrichment ratio worked out at 12.
For the variant KSVE, the enrichment ratio is not above 0.25.
In the case of PNRW it was not above 0.25.
As to LAVR, the enrichment ratio was not above 0.25.
Turning to IMSG, the enrichment ratio was not above 0.25.
For the variant RHEW, the enrichment ratio was not above 0.25.
In the case of QSKD it was not above 0.25; in that of VADS, not above 0.25; in that of DWYQ, not above 0.25.
In the case of YRSW it was not above 0.25; in that of MFAS, not above 0.25; in that of MCAS, 14.
In the case of MKAS, the enrichment ratio is not above 0.25.
MMAS: the enrichment ratio is 15.4.
In the case of KMAS it was not above 0.25.
On to YTAS, for which the enrichment ratio is not above 0.25.
On to ICAS, for which the enrichment ratio is not above 0.25.
Regarding MTAS, the enrichment ratio is 12.
In the case of TMAS it was 15.
As for DMAS, the enrichment ratio is not above 0.25.
For the variant MAAS, the enrichment ratio is 1.31.
In the case of VCAS, the enrichment ratio was not above 0.25.
Turning to NQNV, the enrichment ratio is not above 0.25.
Consider NTIL, for which the enrichment ratio is not above 0.25.
As for MCAI, the enrichment ratio came to 8.95.
In the case of GQFV, the enrichment ratio is not above 0.25.
PTRG: the enrichment ratio was not above 0.25.
For the variant IQLY, the enrichment ratio was not above 0.25.
Consider QVYW, for which the enrichment ratio is not above 0.25.
As to GCPS, the enrichment ratio is not above 0.25.
For NHMN, the enrichment ratio is not above 0.25.
Consider TSMN, for which the enrichment ratio was found to be 12.3.
As to SHMN, the enrichment ratio was not above 0.25.
As for FSMN, the enrichment ratio stood at 1.56.
On to THMN, for which the enrichment ratio is 12.7.
In the case of GGMN it was not above 0.25; in that of TGMN, 34.8; in that of RGMN, not above 0.25.
In the case of KSMN, the enrichment ratio was not above 0.25.
Turning to RHML, the enrichment ratio is not above 0.25.
In the case of RVMN, the enrichment ratio is not above 0.25.
With GNFW, the enrichment ratio is not above 0.25.
Regarding LDMA, the enrichment ratio is not above 0.25.
As to ESWV, the enrichment ratio was not above 0.25.
In the case of KCLD, the enrichment ratio is not above 0.25.
RANI: the enrichment ratio was not above 0.25.
As for GSWV, the enrichment ratio was not above 0.25.
Regarding GSMW, the enrichment ratio is not above 0.25.
Regarding GSCI, the enrichment ratio turned out to be 10.8.
With GSCS, the enrichment ratio is 5.76.
In the case of GSIV, the enrichment ratio came out at 8.6.
For the variant GSCV, the enrichment ratio stood at 16.6.
In the case of GSMV it was 17.2; in that of GSCA, 0.424.
Take GSCL: the enrichment ratio came to 21.5.
Turning to FTHE, the enrichment ratio is not above 0.25.
Turning to HIYR, the enrichment ratio is not above 0.25.
In the case of AWLF it was not above 0.25; in that of YRSQ, not above 0.25.
With HSMG, the enrichment ratio is 1.29.
For the variant HSWV, the enrichment ratio is not above 0.25.
With HSMV, the enrichment ratio was found to be 17.
For HSMW, the enrichment ratio was not above 0.25.
Regarding HSMH, the enrichment ratio is not above 0.25.
In the case of HSMI it was 17.4; in that of WYLH, not above 0.25.
Consider TLFF, for which the enrichment ratio is not above 0.25.
Take AINV: the enrichment ratio was not above 0.25.
SNRK: the enrichment ratio was not above 0.25.
Consider QKYP, for which the enrichment ratio was not above 0.25.
Consider IVDD, for which the enrichment ratio is not above 0.25.
Consider VLPC, for which the enrichment ratio was not above 0.25.
HDDH: the enrichment ratio was not above 0.25.
WDDD: the enrichment ratio was not above 0.25.
In the case of STSC, the enrichment ratio amounted to 11.6.
Regarding TLSC, the enrichment ratio came to 8.65.
Regarding YTSC, the enrichment ratio is not above 0.25.
In the case of SQSC it was 11.7; in that of SRSC, not above 0.25; in that of KQSC, not above 0.25.
On to MMSC, for which the enrichment ratio is not above 0.25.
In the case of SDSC it was 2.35.
Regarding CMSC, the enrichment ratio was 39.5.
As to FVKG, the enrichment ratio is not above 0.25.
As to PVCQ, the enrichment ratio is not above 0.25.
MPMY: the enrichment ratio was not above 0.25.
Regarding HPTD, the enrichment ratio is not above 0.25.
Regarding MFHP, the enrichment ratio is not above 0.25.
As to IYSH, the enrichment ratio is not above 0.25.
As to RGAT, the enrichment ratio is not above 0.25.
In the case of RGNT it was not above 0.25.
As for RGNY, the enrichment ratio is not above 0.25.
Consider TGNY, for which the enrichment ratio was determined as 16.9.
GGAT: the enrichment ratio is not above 0.25.
As for AGAH, the enrichment ratio stood at 11.2.
For the variant TGAH, the enrichment ratio was 9.14.
In the case of GGNY it was not above 0.25.
Regarding GGNT, the enrichment ratio is not above 0.25.
Turning to TGAT, the enrichment ratio stood at 18.1.
Turning to TGNT, the enrichment ratio came to 15.8.
In the case of AKAH it was 4.55.
In the case of IMPT it was not above 0.25; in that of STPE, not above 0.25; in that of SDDK, not above 0.25.
In the case of DTVG, the enrichment ratio is not above 0.25.
In the case of MNVA it was not above 0.25; in that of LNLH, not above 0.25; in that of MLMR, not above 0.25.
Turning to AGDT, the enrichment ratio is not above 0.25.
Take AGKR: the enrichment ratio is not above 0.25.
CQNY: the enrichment ratio is 12.1.
Regarding AGAT, the enrichment ratio was 11.3.
CQWS: the enrichment ratio is not above 0.25.
In the case of CQVY it was 5.8; in that of IKGI, not above 0.25; in that of DLMM, not above 0.25.
In the case of RFVW it was not above 0.25; in that of QQLG, 2.01; in that of ITCV, not above 0.25.
In the case of ITCS it was not above 0.25; in that of YTCG, not above 0.25; in that of LTCG, not above 0.25.
For TTCG, the enrichment ratio came out at 30.3.
As for TTCV, the enrichment ratio turned out to be 17.3.
Regarding YTCS, the enrichment ratio was not above 0.25.
For the variant TTCS, the enrichment ratio came to 18.7.
On to TTCT, for which the enrichment ratio came to 12.8.
Take ITCT: the enrichment ratio is not above 0.25.
In the case of YTCV it was not above 0.25; in that of YTCT, not above 0.25; in that of ATPS, not above 0.25.
In the case of KDFS it was not above 0.25; in that of PMMQ, not above 0.25.
YYTW: the enrichment ratio is not above 0.25.
As for RVTP, the enrichment ratio was not above 0.25.
In the case of FDKV it was not above 0.25; in that of TTCE, 8.85; in that of TTCK, 5.62.
In the case of TTCI it was 15.8.
In the case of LIVW, the enrichment ratio was not above 0.25.
On to CTSF, for which the enrichment ratio turned out to be 3.85.
As to ATSF, the enrichment ratio came to 11.9.
In the case of ATSM it was 16.9; in that of YDSM, not above 0.25.
